About 2,000 (36%) of roughly 5,500 compounds were called active. Roughly 18% stayed inconclusive and do not appear here. Cut-off read from the data, not from the text of the source: active = normalized growth mostly below about 0.91 (no sharp cut-off); inconclusive = no clear call, values can overlap the other calls; inactive = mostly above about 0.92. The list shows a part of the results.
Test: chemical genetic growth profiling, strain panel (AID 1159580);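 note: tested at 20 µM; growth read once vehicle control cultures reached saturation at 30 °C; 1 = growth at the plate median or of vehicle wells; lower values mean less growth of the strain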
Details: S. cerevisiae deletion strains, growth OD

Measured: normalized growth

O=C(O)/C=C/c1cnc[nH]1
inactive: locus YAL040C, strain CLN3, hits give low values 1.01 | locus YCL061C, strain MRC1 (second series), hits give low values 1.01 | locus YDR150W, strain NUM1, hits give low values 1.02 | locus YDR363W, strain ESC2, hits give low values 1.03 | locus YER002W, strain NOP16, hits give low values 1 | locus YJR075W, strain HOC1, hits give low values 1.02 | locus YMR263W, strain SAP30, hits give low values 1.01 | locus YMR307W, strain GAS1, hits give low values 1.01 | locus YNL128W, strain TEP1, hits give low values 1.01 | locus YNL153C, strain GIM3, hits give low values 1.03 | locus YNL175C, strain NOP13, hits give low values 0.997 | locus YNL197C, strain WHI3, hits give low values 0.994 | locus YNL224C, strain SQS1, hits give low values 0.984 | locus YNL322C, strain KRE1, hits give low values 1.03 | locus YOR083W, strain WHI5 (second series), hits give low values 1.01 | locus YPL241C, strain CIN2, hits give low values 1.01
